Assay results as given in PubChem BioAssay (NCI).
Compounds without any hit were thinned out: in the full panel of roughly 83,000, 20% have a hit.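 Cells were grown in 96-well plates and exposed to the test compound at a single concentration for 48 hours; results are reported as percent growth, with values below 10 considered active.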 A number with no mark means an inactive call. The source made the active and inactive calls.

system: CAKI-1 renal; test: NCI-60 one-dose screen, 48 h (100 = growth as untreated, 0 = no growth, -100 = all killed); conditions: 10 µM unless noted
Protocol: Growth inhibition of the CAKI-1 human tumor cell line is measured as a screen for anti-cancer activity. Cells are grown in 96 well plates and exposed to the test compound for 48 hours. Compounds are tested at a single concentration, which is 10^-5 M for most compounds. The reported endpoint is percent growth (GI% or GIPRCNT), where numbers from 0 - 100% represent growth inhibition, and numbers from -100% - 0 represent cell death. For example, a value of 40 represents 60% growth inhibition. A value of 0 means no net growth occurred over the course of the experiment. A value of -40 indicates 40% of cells at the beginning of the experiment died by the end of the experiment. A value of -100 means all cells are dead at the end of the experiment.
NCI-60 Human Tumor Cell Lines Screen was performed using the standard one-dose NCI protocol, which is described in more detail at https://dtp.cancer.gov/discovery_development/nci-60/default.htm.
Compounds with GIPRCNT values below 10 were considered active. Activity score was based on GIPRCNT using the following formula: […]
Score is 0 for GIPRCNT values of 100 or above, 50 for GIPRCNT values of 0, and 100 for GIPRCNT values of -100.

SMILES | growth
O=C(Nc1ccc(N2CCOCC2)cc1)Nc1ccc2c(ccn2C(=O)c2cccc(F)c2)c1 | 42.3%
COc1ccccc1Cn1cc(C#N)c(N)c1C(=O)c1ccc(Br)cc1 | 80.6%
Cc1ccccc1Nc1nc(SC(C)C)nc(-c2ccccc2)c1C#N | 38.4%
CCS(=O)(=O)Nc1ccc(C(=O)CC2(O)C(=O)Nc3ccccc32)cc1 (stereo not given) | 82.6%
CCCCSC1=C(Cl)CN(c2ccc(Cl)cc2)C1=O | 93.9%
Cn1cc(-c2nn3cc(-c4ccncc4)nc3s2)c2cc(F)ccc21 | 63.4%
CC(=C(c1ccc(OCCN(C)C)cc1)c1ccc(OCCN(C)C)cc1)c1ccc(Cl)cc1 | -81.5% (active)
O=C(CSc1nc2ccccc2c(=O)n1-c1ccccc1)N/N=C/c1ccc(Oc2ccc(Br)cc2)cc1 | 70.8%
COc1cccc2c1C=CC1(O2)Oc2cccc(OC)c2C=C1C (stereo not given) | 29.2%
Cc1ncn(-c2ccc(/C=N/Nc3ccnc4cc(Cl)ccc34)cc2)c1C | -48.9% (active)
O=C(COc1ccc(/C=C2\C(=O)Nc3ccc(Cl)cc32)cc1)Nc1ccc(Cl)cc1 | 34.8%
Cc1ccc(NC(=O)Nc2nc3ccc([N+](=O)[O-])cc3s2)cc1 | -23.2% (active)
CCc1cc(OC(=O)N2CCN(CCC(C)(COC(C)(C)C)COC(C)(C)C)CC2)ccc1Nc1cc(-c2ccc(-n3cccn3)cc2)[nH]n1 | 64.9%
C#CCN(C)CCCOc1ccc(NCc2ccc(/C=C/C(=O)NO)cc2)cc1Cl | -35.9% (active)
COC(=O)c1ccc(NC2=C(Cl)C(=O)c3nc(C)ccc3C2=O)cc1 | 80.2%
C/C(=N\NC(=O)Nc1ccccc1)c1nnn(-c2ccc([N+](=O)[O-])cc2)c1C | 94.4%
Cn1cc(-c2nn3cc(-c4ccncc4)nc3s2)c2cc(Br)ccc21 | 56.5%
Cc1ccc(C)c(NC2=C(Cl)C(=O)c3nc(C)ccc3C2=O)c1 | 57%
Cc1ccc(N2CCN(C3=C(Cl)C(=O)c4ncccc4C3=O)CC2)cc1 | 44.3%
O=C(/C=C/c1csc(Br)n1)NO | 15.9%

SMILES | growth
CC(=O)c1cc(C(=O)N2c3ccccc3Sc3ccccc32)n2c1ccc1ccccc12 | 46.8%
O=S(=O)(Oc1ccc(-c2cn3ccoc3n2)cc1)c1cccc(C(F)(F)F)c1 | 86.9%
C/C(=C(/C)C1CC1CCNC1CCC(NC(=O)OC(C)(C)C)CC1)c1ccccc1 (stereo not given) | 53.6%
O=C(/C=C/Nc1ccc(S(=O)(=O)Nc2ncccn2)cc1)c1ccc(N=Cc2c(O)[nH]c3ccccc23)cc1 | 94.4%
Cc1ccc2c(n1)C(=O)C(Cl)=C(Nc1ccc(C(F)(F)F)cc1)C2=O | 44.4%
CCN(CC)c1ccc(/C=N/NC(=O)c2ccc(NS(C)(=O)=O)cc2)cc1 | 25.2%
Oc1[nH]c2ccc(Cl)cc2c1N=Nc1nc(N=Nc2c(O)[nH]c3ccc(Cl)cc23)nc(N2CCOCC2)n1 | 72%
O=c1[nH][nH]c(-c2ccc(F)cc2)c1-c1nc2ccccc2s1 | 87.1%
CC1(C)CC[C@]2(C(=O)NCCCCCCN(CCCN)CCCN)CC[C@]3(C)C(=CC[C@@H]4[C@@]5(C)CC[C@H](O)C(C)(C)[C@@H]5CC[C@]43C)[C@@H]2C1 | 75.2%
COc1ccc2c(c1)c(/C=N/Nc1ccnc3cc(Cl)ccc13)cn2C | -92% (active)
C#C[C@]1(O)CC[C@H]2[C@@H]3CC=C4c5sc(Nc6ccc(C)cn6)nc5CC[C@]4(C)[C@H]3CC[C@@]21C | -74.1% (active)
CNC(=O)c1cc(N2CCc3cc(NC(=O)Nc4ccc(N5CCOCC5)c(C(F)(F)F)c4)ccc32)ccn1 | 44.3%
COc1cc(C(=O)c2cc(C(C)=O)c3ccc(C)cn23)cc(OC)c1OC | 34.3%
Cn1cc(-c2cc3ncnc(Nc4ccc(NC(=O)Nc5cc(C(C)(C)C)on5)cc4)c3s2)cn1 | 14.5%
Cc1[nH]c(C(=O)Nc2ccccc2OCc2cccc(C(=O)NC3CCCNC3)c2)c(Cl)c1Cl (stereo not given) | -91.3% (active)
COc1ccc(C(=O)c2c(N)c(C#N)cn2-c2ccc(Cl)cc2Cl)cc1 | 91.7%
CN1CCN(c2ccc(Nc3nc(NCCCNS(=O)(=O)c4cccc(F)c4)c4sccc4n3)cc2)CC1 | 17.9%
O=c1c2ccccc2cc2n1CCN=C2c1ccccc1 | 82.4%
C#Cc1cc(OC)c(C(=O)Nc2ccc(F)cc2C(=O)Nc2cccc(S(=O)(=O)C(F)(F)F)c2)cn1 | -11.4% (active)
O=C1[C@@H]2Cc3c([nH]c4ccccc34)[C@@H](c3ccc(Cl)cc3)N2C(=O)CN1C1CCN(Cc2ccccc2)CC1 | 26.2%
